A selection: hits, their analogues and other compounds. The true share with any hit is near 19%.
DT40 TDP1 CPT – DT40-hTDP1 cell growth loss with CPT | 12% of 420,000 active | chicken DT40 Tdp1-/-;hTDP1 cells + 20 nM CPT, ATP luminescence, 48 h | Potency, µM (titrated, usually from 46.2 µM), most hits filed as inhibitors; also: nearly all actives have a fitted effect of over 55% in size
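Chicken DT40 Tdp1-/- cells complemented with human TDP1, 400 cells/well, exposed to compounds plus 20 nM camptothecin for at least 48 h at 37 C; viability read as ATP content by CellTiter-Glo luminescence.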
KB-V1 cytotox – kills drug-selected multidrug resistant KB-V1 cells; Potency, µM (titrated, usually from 46.1 µM), usual class: cytotoxic; KB-V1 MDR cells viability, CellTiter-Glo, 72 h; 3.4% of 400,000 active; AID 1347076; also: nearly all actives have a fitted effect of over 60% in size
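Readout: CellTiter-Glo luminescence, 10 min after addition. Cells: KB-V1 MDR subline, 72 h at 37 degrees C with compound. Analysis: corrected, normalized data fitted to concentration-effect curves.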
HT1080NT lethal – kills 2HG-producing HT-1080-NT fibrosarcoma cells | AID 686970 | Potency, µM (top dose mostly 46.1 µM), usual class: cytotoxic | HT-1080-NT fibrosarcoma viability, CellTiter-Glo ATP luminescence, 48 h | 1.6% of 360,000 active;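 also: NT is the 2HG producing partner of a matched IDH1 knockdown line; nearly all actives have a fitted effect of over 55% in size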
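Fibrosarcoma NT cells, 750 per well in 5% FBS RPMI, were exposed to compound for 48 hours. Viability: CellTiter-Glo luminescence.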
KB-3-1 cytotox – KB-3-1 parental cell cytotoxicity. 1.4% of 400,000 active. KB-3-1 viability, CellTiter-Glo ATP luminescence, 72 h. AID 1347075. Potency, µM (series often up to 46.1 µM), hits mostly cytotoxic; also: nearly all actives have a fitted effect of over 60% in size
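Viability of parental KB-3-1 cells, measured by CellTiter-Glo luminescence, followed a 72 h incubation at 37 °C with pinned compounds in phenol-red-free DMEM containing 10% FBS.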
DT40 TDP1 no CPT – qHTS for Inhibitors of human tyrosyl-DNA phosphodiesterase 1 (TDP1): qHTS in cells in absence of CPT. DT40 Tdp1-/- hTDP1 cells, no CPT, ATP luminescence, 48 h. Potency, µM (titrated, usually from 46.2 µM), actives largely listed as inhibitors. 15% of 420,000 active; also: nearly all actives have a fitted effect of over 55% in size
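Chicken DT40 Tdp1-/- cells complemented with human TDP1, screened without camptothecin (DMSO vehicle only), 400 cells/well. Compounds pin-transferred, cells incubated at 37 °C for at least 48 hr. Growth read as ATP-dependent luminescence (CellTiter-Glo, 30 min at RT).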
HT1080 IDH1KD tx – HT-1080 IDH1 knockdown cell toxicity (counter line); HT-1080 IDH1 knockdown viability, ATP luminescence, 48 h; Potency, µM (titrated, usually from 46.1 µM), most hits filed as cytotoxic; 2% of 360,000 active; AID 686971
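In this qHTS, HT-1080 cells depleted of IDH1 are exposed for 48 h at 37 °C to compound titrations. Toxicity is scored from CellTiter-Glo luminescence, with DMSO as full viability and medium alone as none.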
A number is an active result; - = inactive; ? = inconclusive; . = no result given; ! = a repeat was not active. Calls follow the shape of the dose curve; as a rule, active = well fitted curve in the direction sought with a large enough effect; inconclusive = small, poorly fitted or top-dose-only effect, or another doubt; inactive = no such curve, though single readings can be large; an effect the other way counts as inactive or inconclusive.

SMILES | DT40 TDP1 CPT | KB-V1 cytotox | HT1080NT lethal | KB-3-1 cytotox | DT40 TDP1 no CPT | HT1080 IDH1KD tx
O=C(N/N=C/c1cccs1)c1cc(C2CC2)nc2ccccc12 | 3.7µM | ? | ? | 18µM | 2.9µM | ?
Cc1ccc(CNC(=O)C2CCCN(Cc3nc(-c4cccc(C)c4)oc3C)C2)cc1 (configuration not stated) | 18µM | - | . | - | ? | .
C=C1CC2(CC(c3ccccc3)OC(c3ccccc3)C2)OC1=O (configuration not stated) | 1.8µM | ? | ? | ? | 2.6µM | 16µM
Cc1ccc(-c2nnc(NC(=O)CCS(=O)(=O)c3ccccc3)o2)c(C)c1 | - | - | - | - | - | -
Cc1cc(Cl)ccc1OC(C)C(=O)N1CCCN(C(=O)C(C)Oc2ccc(Cl)cc2C)CC1 (configuration not stated) | 21µM | ? | 18µM | 13µM | 21µM | 21µM
O=C(CN1C2CCCC1CC(NC(=O)C1CCCCC1)C2)Nc1ccccc1C(F)(F)F (configuration not stated) | 23µM | ? | - | - | 15µM | ?
CCCCCc1ccc(-c2cn(Cc3ccc(C(=O)c4ccccc4)cc3)nn2)cc1 | 3.3µM | 7.3µM! | - | 7.3µM! | 4.1µM | -
CCOc1ccc(-c2nc3c(c(CC)nn3-c3ccccc3)c3cc(OC)c(OC)cc23)cc1 | - | - | . | - | - | .
COc1cc(-c2cc(-c3ccc(O)cc3)nc(N)c2C#N)ccc1O | - | ? | ? | ? | ? | ?
CCOc1ccc(OCc2ccc(C(=O)N(CC)CC)cc2)cc1 | ? | - | - | - | 14.6µM | -
S=C(NCc1ccccc1)C(=S)NCc1ccccc1 | - | - | - | - | - | -
COc1ccc(OC)c(C(=O)COC(=O)C(CCSC)NC(=O)COc2ccccc2)c1 (configuration not stated) | - | - | - | - | - | -
CCS(=O)(=O)c1ccc(O)c(N2C(=O)C3C4C=CC(C4)C3C2=O)c1 (configuration not stated) | - | - | - | - | - | -
c1ccc(Nc2ncncc2-c2ccc3c(c2)OCO3)cc1 | - | . | . | . | - | .
COc1ccc(NC(=O)CCn2c(=O)c3cccn3c3ccccc32)c(OC)c1 | 16.4µM | - | - | - | 20.6µM | -
COc1ccc(N2C(=S)N=C(Nc3ccccc3)C23CCCCC3)cc1 | ? | - | - | - | - | -
CCOc1ccc(N=Nc2c(=O)[nH]n3c(=O)cc(C)[nH]c23)cc1 | 20.6µM | ? | ? | 23.1µM | ? | ?
Cc1cc(C)nc(NC(=NCCc2c[nH]c3ccccc23)NC(=O)C(C)(C)C)n1 | ? | ? | - | ? | 14.6µM | -
COc1ccccc1CNS(=O)(=O)c1c(C(=O)N2CCCCC2)c(C)n(C)c1C | - | - | - | - | - | -
CN(C)c1ccc(C(=N)Cc2ccc3ccccc3n2)cc1 | 21µM | - | - | - | ? | -
O=C(O)c1cc(S(=O)(=O)N2CCCCC2)ccc1N1CCOCC1 | - | - | - | - | - | -
O=C(CCn1cnc2ccccc2c1=O)Nc1nc(-c2ccc(Br)cc2)cs1 | ? | - | - | ? | 16.4µM | -
Cc1ccc2c(c1)N(C(=O)N1CCC(C(=O)NCc3ccccc3C)CC1)CC(C)O2 (configuration not stated) | 20.6µM | - | . | - | 16.4µM | .
CCc1c(C)nc2ncnn2c1NCc1cccs1 | ? | ? | - | - | 25.9µM | -
CCCc1oc2ccc(NS(=O)(=O)c3ccc(OCC)cc3)cc2c1C(=O)OCC | 6.51µM | . | . | . | 5.8µM | .
SMILES | DT40 TDP1 CPT | KB-V1 cytotox | HT1080NT lethal | KB-3-1 cytotox | DT40 TDP1 no CPT | HT1080 IDH1KD tx
Cc1nnc(-c2ccco2)c2cn(-c3cccc(Br)c3)nc12 | ? | ? | - | - | 23µM | -
COC(=O)c1cc(NC(=O)CSC2=NCCS2)cc(C(=O)OC)c1 | - | - | - | ? | - | -
CCc1c(C)sc2c1CCN(Cc1ccc(F)cc1)C2c1ccccc1 (configuration not stated) | ? | - | . | ? | 4.6µM | .
CCN(CC)c1ccc(NC2CC(=O)N(CCc3ccc(OC)cc3)C2=O)cc1 (configuration not stated) | 13µM | - | - | - | 15µM | -
Cc1nc2c(C(=O)NCCc3ccccc3)c[nH]n2c(=O)c1Cc1ccccc1F | ? | ? | . | - | ? | .
Cc1cccc(NC(=O)C2CCN(S(=O)(=O)c3c(C)noc3/C=C/c3ccco3)CC2)n1 | 16µM | - | - | - | 23µM | -
